In PubChem BioAssay AID1159580 (chemical genetic matrix, 2015):
The campaign covered roughly 5,500 compounds. About 2,000 (36%) were called active. Another 18% or so got no clear call; they are omitted. Rule as the data show it: active = normalized growth mostly below about 0.91 (no sharp cut-off); inconclusive = no clear call, values can overlap the other calls; inactive = mostly above about 0.92. This is one part of the list.

Assay: chemical genetic growth profiling, strain panel (AID 1159580);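 also: tested at 20 µM; growth read once vehicle control cultures reached saturation at 30 °C; 1 = growth at the plate median or of vehicle wells; lower values mean less growth of the strain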
Details: S. cerevisiae deletion strains, growth OD

Measured: normalized growth

C[C@@H]1CC2C3CCC4=CC(=O)C=C[C@]4(C)[C@@]3(F)[C@@H](O)C[C@]2(C)[C@H]1C(=O)CO (stereo not given in full)
inactive: locus YAL021C, strain ccr4, active compounds read low 1 | locus YAL026C, strain drs2, active compounds read low 0.998 | locus YAL030W, strain snc1, active compounds read low 0.998 | locus YBL061C, strain skt5, active compounds read low 0.999 | locus YBR009C, strain hhf1, active compounds read low 0.997 | locus YBR023C, strain chs3, active compounds read low 0.995 | locus YBR171W, strain sec66, active compounds read low 0.986 | locus YBR231C, strain swc5, active compounds read low 0.988 | locus YBR279W, strain paf1, active compounds read low 0.997 | locus YCL011C, strain gbp2, active compounds read low 0.993 | locus YCL016C, strain dcc1, active compounds read low 1.01 | locus YCL061C, strain MRC1, active compounds read low 0.994 | locus YCL069W, strain vba3, active compounds read low 1 | locus YCR088W, strain abp1, active compounds read low 0.992 | locus YDL005C, strain med2, active compounds read low 0.997 | locus YDL040C, strain nat1, active compounds read low 0.996 | locus YDR001C, strain nth1, active compounds read low 0.987 | locus YDR069C, strain doa4, active compounds read low 0.999 | locus YDR137W, strain rgp1, active compounds read low 0.979 | locus YDR159W, strain sac3, active compounds read low 0.998 | locus YDR195W, strain ref2 0.965 | locus YDR297W, strain sur2, active compounds read low 0.996 | locus YDR334W, strain swr1, active compounds read low 1 | locus YDR335W, strain msn5, active compounds read low 1 | locus YDR392W, strain spt3, active compounds read low 0.976 | locus YEL003W, strain gim4, active compounds read low 0.999 | locus YEL037C, strain rad23, active compounds read low 1 | locus YEL061C, strain CIN8 (second series), active compounds read low 0.996 | locus YER015W, strain faa2, active compounds read low 0.999 | locus YER016W, strain bim1, active compounds read low 1 | locus YER111C, strain swi4, active compounds read low 0.982 | locus YER155C, strain BEM2 (second series), active compounds read low 0.994 | locus YFR010W, strain ubp6, active compounds read low 0.989 | locus YGL167C, strain pmr1, active compounds read low 0.996 | locus YGL173C, strain kem1, active compounds read low 0.987 | locus YGL227W, strain vid30, active compounds read low 0.989 | locus YGL240W, strain doc1, active compounds read low 1 | locus YGL253W, strain hxk2, active compounds read low 1.01 | locus YHR013C, strain ard1, active compounds read low 1 | locus YHR027C, strain rpn1, active compounds read low 0.995 | locus YHR030C, strain SLT2, active compounds read low 1.06 | locus YHR079C, strain IRE1, active compounds read low 1.05 | locus YHR142W, strain chs7, active compounds read low 1.01 | locus YJL092W, strain hpr5, active compounds read low 0.998 | locus YJL095W, strain BCK1 (second series), active compounds read low 1.01 | locus YJL095W, strain BCK1, active compounds read low 0.98 | locus YJL115W, strain asf1, active compounds read low 0.996 | locus YJL129C, strain trk1, active compounds read low 1.01 | locus YJL154C, strain vps35, active compounds read low 0.995 | locus YJL164C, strain tpk1, active compounds read low 1.01 | locus YJL166W, strain qcr8, active compounds read low 0.998 | locus YJL187C, strain SWE1, active compounds read low 0.993 | locus YJR066W, strain TOR1, active compounds read low 1.01 | locus YKL160W, strain elf1, active compounds read low 1 | locus YKR026C, strain gcn3, active compounds read low 0.982 | locus YKR091W, strain srl3, active compounds read low 0.996 | locus YLL001W, strain dnm1, active compounds read low 0.982 | locus YLL026W, active compounds read low 0.988 | locus YLL041C, strain sdh2, active compounds read low 0.999 | locus YLR027C, strain aat2, active compounds read low 1.01 | locus YLR113W, strain HOG1, active compounds read low 0.929 | locus YLR221C, strain rsa3, active compounds read low 1.01 | locus YLR258W, strain gsy2, active compounds read low 1 | locus YLR262C, strain YPT6 (second series), active compounds read low 0.985 | locus YLR320W, strain mms22, active compounds read low 0.992 | locus YLR342W, strain FKS1, active compounds read low 1 | locus YLR357W, strain rsc2, active compounds read low 0.999 | locus YLR370C, strain arc18, active compounds read low 0.993 | locus YLR384C, strain iki3, active compounds read low 1 | locus YML120C, strain ndi1, active compounds read low 1 | locus YMR058W, strain fet3, active compounds read low 1 | locus YMR125W, strain sto1, active compounds read low 0.983 | locus YMR129W, active compounds read low 0.995 | locus YMR205C, strain PFK2, active compounds read low 0.973 | locus YMR231W, strain pep5, active compounds read low 0.998 | locus YNL071W, strain lat1, active compounds read low 0.999 | locus YNL183C, strain NPR1, active compounds read low 0.992 | locus YNL209W, strain ssb2, active compounds read low 1 | locus YNL248C, strain rpa49, active compounds read low 0.999 | locus YNL322C, strain KRE1 (second series), active compounds read low 1 | locus YNR049C, strain mso1, active compounds read low 0.999 | locus YOR001W, strain rrp6, active compounds read low 1.01 | locus YOR070C, strain gyp1, active compounds read low 0.997 | locus YOR080W, strain dia2, active compounds read low 0.991 | locus YOR083W, strain WHI5, active compounds read low 1.01 | locus YOR106W, strain vam3, active compounds read low 1.02 | locus YOR231W, strain MKK1, active compounds read low 1.05 | locus YOR265W, strain rbl2, active compounds read low 1 | locus YOR270C, strain vph1, active compounds read low 1.01 | locus YOR290C, strain snf2, active compounds read low 1 | locus YPL051W, strain arl3, active compounds read low 0.999 | locus YPL078C, strain atp4, active compounds read low 1.01 | locus YPL106C, strain sse1, active compounds read low 1.01 | locus YPL240C, strain hsp82, active compounds read low 0.982 | locus YPL256C, strain CLN2, active compounds read low 1.04
